The values below come from PubChem BioAssay (NCI).

This is part of a sample that, as a whole, favours compounds with a hit. Of some 83,000 tested, about 20% had one in any assay.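 Treatment: one concentration, 48 hours, 96-well format. Scoring: percent growth, with anything below 10 considered active.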 Values without a mark were called inactive. Activity calls are given as the source filed them.

The test system of this experiment is KM12 colon. Put plainly: NCI-60 one-dose screen, 48 h (100 = growth as untreated, 0 = no growth, -100 = all killed). As to conditions: 10 µM unless noted. As for the experimental part: Growth inhibition of the KM12 human tumor cell line is measured as a screen for anti-cancer activity. Cells are grown in 96 well plates and exposed to the test compound for 48 hours. Compounds are tested at a single concentration, which is 10^-5 M for most compounds. The reported endpoint is percent growth (GI% or GIPRCNT), where numbers from 0 - 100% represent growth inhibition, and numbers from -100% - 0 represent cell death. For example, a value of 40 represents 60% growth inhibition. A value of 0 means no net growth occurred over the course of the experiment. A value of -40 indicates 40% of cells at the beginning of the experiment died by the end of the experiment. A value of -100 means all cells are dead at the end of the experiment.
NCI-60 Human Tumor Cell Lines Screen was performed using the standard one-dose NCI protocol, which is described in more detail at https://dtp.cancer.gov/discovery_development/nci-60/default.htm.
Compounds with GIPRCNT values below 10 were considered active. Activity score was based on GIPRCNT using the following formula: […]
Score is 0 for GIPRCNT values of 100 or above, 50 for GIPRCNT values of 0, and 100 for GIPRCNT values of -100.
On to `COc1cc(NN=C(c2ccc(O)cc2)c2ccc(O)cc2)c([N+](=O)[O-])cc1[N+](=O)[O-]`, for which the growth is 73.2%.

For `Cc1cc(C)c(-c2cc(O)c(-c3c(C)cc(C)cc3C)cc2O)c(C)c1`, the growth was 23.9%.

With `Cc1ccc(Oc2c(/C=N/NC(=O)Cn3c(=O)sc4ccccc43)c(C)nn2-c2ccccc2)cc1`, the growth was 49.3%.

Take `Cc1cccc(C[C@H](NC(=O)Nc2ccc(Cl)cc2F)C(=O)N[C@@H]2C(=O)N3C[C@H](O)C[C@H]3C(=O)N3CCCC[C@H]3C(=O)N[C@@H](C)C(=O)N3C[C@H](C)C[C@H]3C(=O)O[C@H]2C)c1`: the growth is -31.4% (active).

Take `COc1ncc(-c2ccc3nccc(C#CCCCCC(=O)NO)c3c2)cc1NS(=O)(=O)c1ccc(F)cc1F`: the growth was 9.84% (active).

Turning to `CCCCCCCCCCCCCC[n+]1cccc(C(N)=O)c1`, the growth was -87.1% (active).

Regarding `CCCCCCCCN(CCCCCCCC)CC(O)c1ccc(Cl)c(C)c1Cl` (stereo not given), the growth is 79.6%.

Turning to `CC(C)CCNCC(C)(C)O`, the growth was 116%.

Regarding `CC1(C)CC(=O)c2c(ccc(C(=O)C[C@@H](N)CO)c2N)O1`, the growth was 11%.

As for `CCN=Cc1c(O)c(O)c(C(C)C)c2cc(C)c(-c3c(C)cc4c(C(C)C)c(O)c(O)c(C=NCC)c4c3O)c(O)c12`, the growth is 21.3%.

Consider `CCOc1cc(NC(=O)c2ccccc2)c(OCC)cc1N`, for which the growth is 105%.

As to `CCCCC1COc2cccc3c2N1C=C/C3=C\C(=O)n1ccc2ccccc21` (stereo not given), the growth is 68.2%.

As to `COCc1nc2ccccc2[nH]1`, the growth was 106%.

Turning to `C=C(C)[C@@H]1CC[C@]2(C(=O)NCCCCCCN(CCCN)CCCN)CC[C@]3(C)[C@H](CC[C@@H]4[C@@]5(C)CC[C@H](OCCCN)C(C)(C)[C@@H]5CC[C@]43C)[C@@H]12`, the growth was 31.5% [100 µM].

Take `C=C(C)[C@@H]1CC[C@]2(c3ncc(C)o3)CC[C@]3(C)[C@H](CC[C@@H]4[C@@](C)(CCC#N)[C@H](C(=C)C)CC[C@]43C)[C@@H]12`: the growth was -75.1% [100 µM] (active).

Turning to `COc1ccc2nc3c(cc2c1)C(=O)CC(c1ccccc1)C3` (stereo not given), the growth was 10.8%.

`COc1ccc(-c2c(C)nn3c(NCCN4CCOCC4)cc(C)nc23)cc1OC`: the growth is 107%.

Turning to `O=C(O)c1cc([N+](=O)[O-])ccc1Br`, the growth is 101%.

With `COc1cc(/C=C/C(=O)/C=C/c2ccc(-n3ccnc3C)cc2)ccc1O`, the growth is -49.7% (active).

With `CC(C)CCSC1=CC(=O)c2ccccc2C1=O`, the growth is 92.1%.

As for `O=C(NCCCNC(=O)OCc1ccc2c(Br)cc(Br)c(O)c2n1)OCc1ccc2c(Br)cc(Br)c(O)c2n1`, the growth was 7.57% (active).

For `CC(C)C1=NOC(=O)C1=Cc1cn(-c2cccnc2)nc1-c1ccccc1`, the growth is 102%.

For `COc1ncnc2c(-c3ccccc3)cn(COCc3ccccc3)c12`, the growth is 42.5%.

As to `c1nc(N2CCOCC2)c2[nH]ccc2n1`, the growth was 115%.

As to `Cn1cc(-c2nnc(-c3cn(C)c4ncccc34)o2)c2ccccc21`, the growth was 22.1%.

With `O=C1COCCN1c1ccc(NCc2cn(Cc3ccccc3)c3ccccc23)cc1`, the growth was 104%.

Turning to `CC1(C)C(=O)/C(=C\c2ccco2)C[C@]2(C)[C@H]3CC=C4[C@@H]5C[C@](C)(C(=O)O)CC[C@]5(C)CC[C@@]4(C)[C@]3(C)CC[C@@H]12`, the growth is -77.5% [100 µM] (active).

As for `COc1ccc(/C=C(/C(=O)c2ccc(Cl)cc2)C(=O)C(F)(F)F)cc1`, the growth was 91.6%.

Regarding `C=C(C)[C@@H]1CC[C@]2(C)[C@H](CC=C3[C@@H]4[C@@H](C)[C@H](C)CC[C@]4(C(N)=O)CC[C@]32C)[C@@]1(C)CCC#N`, the growth is -46.4% [100 µM] (active).

Turning to `COc1ccc(-c2cc(-c3ccc(OC)c(OC)c3)nc(SCCCCCC(=O)NO)n2)cc1`, the growth is 63.9%.

Take `CN(Cc1cccc(C(F)(F)F)c1)C(=O)[C@@H](CC(=O)N1CCC(N2CCCCC2)CC1)N1C(=O)[C@@H](N2C(=O)OC[C@@H]2c2ccccc2)[C@H]1/C=C/c1ccccc1`: the growth is 102%.

Take `Cc1ccc2c(n1)C(=O)C(Cl)=C(Nc1ccc(N3CCN(C)CC3)cc1)C2=O`: the growth was 92.1%.

Consider `CC(C)C1=NOC(=O)C1=Cc1cn(-c2ccccc2)nc1-c1ccc(Br)cc1`, for which the growth is 85.4%.

In the case of `COc1ccc2nc3c(cc2c1)C(=O)CC(C(F)(F)F)C3` (stereo not given), the growth was 11.6%.

As to `CCCc1cc2cc(-n3nc(C)c4c3CC(C)(C)CC4=O)cc(NC3CCSCC3)c2c(=O)[nH]1`, the growth is 41.7%.

As for `CCOC(=O)c1nn(C2CCCCO2)c2ccc(NC(=O)CSc3nc4ccccc4c(=O)[nH]3)cc12` (stereo not given), the growth is 102%.

As to `CCOC(=O)CCC[P+](c1ccccc1)(c1ccccc1)c1ccccc1`, the growth was 44.7%.

On to `Brc1ccc(-c2nnc3c4[nH]ccc4ncn23)cc1`, for which the growth is 73.4%.

In the case of `C#CCOc1ccc(C2=NN(CC3CC3)C3N=C(Cl)c4ncn(CC5CC5)c4N23)cc1OCC#C` (stereo not given), the growth is 46.6%.

Turning to `Cc1nc(-c2ccccc2)sc1CC#N`, the growth was 107%.
